Assay results as given in PubChem BioAssay (Tox21).
Active and inactive are the calls of the source. The call rests on the fitted dose curve.
On the % scale 0 is the no-effect control and ±100 the full control effect.

Assay: qHTS assay to identify small molecule agonists of the estrogen related receptor (ERR) signaling pathway from Tox21 library (AID 1224849); further: nearly all actives have a fitted effect of over 15% in size
Conditions: ERR reporter cell line, ONE-Glo luciferase, 18 h; at 92.4 µM (top of the series) unless noted
Summary of the method: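 Quantitative HTS in agonist format: NTP ERR cell line, compounds transferred in DMSO after 6 h plating, 18 h incubation at 37 C, ONE-Glo luminescence endpoint.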
In the case of `O=C(NCC1CN(c2ccc(N3CCOCC3=O)cc2)C(=O)O1)c1ccc(Cl)s1` (stereo not given), the activity change, positive = activation was -38.4% [at 42.5 µM] (inactive).
In the case of `CC(COCCO)OCCO` (stereo not given), the activity change, positive = activation was 0.277% (inactive).
In the case of `CCC(C)(C)CC`, the activity change, positive = activation was -6.86% (inactive).
For `CCN(CC)CCNc1ccc(CNC=O)c2sc3ccc(OC)cc3c(=O)c12`, the activity change, positive = activation was -41.1% (inactive).
With `CC[N+](C)(CC)CCOC(=O)C(O)(c1ccccc1)C1CCCCC1` (stereo not given) the activity change, positive = activation was -2.02% [at 42.5 µM] (inactive).
In the case of `CN1CCC(N(Cc2cccs2)c2ccccc2)CC1`, the activity change, positive = activation was 0.685% [at 42.5 µM] (inactive).
With `C=C(C)C(=O)OCC` the activity change, positive = activation was 5.74% (inactive).
In the case of `C[N+]1(CC2COC(c3ccccc3)(C3CCCCC3)O2)CCCCC1` (stereo not given), the activity change, positive = activation was -8.13% [at 42.5 µM] (inactive).
In the case of `NCCCN1CCOCC1`, the activity change, positive = activation was 6.49% (inactive).
In the case of `CC(=O)[O][Al]`, the activity change, positive = activation was 0.0434% (inactive).
In the case of `NC(=O)C(c1ccccc1)(c1ccccc1)[C@@H]1CCN(CCc2ccc3c(c2)CCO3)C1`, the activity change, positive = activation was -1.44% [at 42.5 µM] (inactive).
For `CC(=O)[O][Al][O]C(C)=O`, the activity change, positive = activation was 1.12% (inactive).
For `CCCCOC(=O)CCCCCCCC(=O)OCCCC`, the activity change, positive = activation was 2.99% (inactive).
For `CCCCC(CC)COC(=O)CCCCCCCCC(=O)OCC(CC)CCCC` (stereo not given), the activity change, positive = activation was 1.57% (inactive).
In the case of `CN(C)CCOC(c1ccccc1)c1ccc(Br)cc1` (stereo not given), the activity change, positive = activation was -2.31% [at 42.5 µM] (inactive).
In the case of `O=C(OCCCCCCOC(=O)c1ccccc1)c1ccccc1`, the activity change, positive = activation was 1.59% (inactive).
With `C[Si](C)(CCCN)O[Si](C)(C)CCCN` the activity change, positive = activation was -0.594% (inactive).
With `CCC(C)O` (stereo not given) the activity change, positive = activation was 0.0918% (inactive).
For `Nc1cccc([N+](=O)[O-])c1`, the activity change, positive = activation was -5.85% (inactive).
With `NS(=O)(=O)c1ccc(N2CCCCS2(=O)=O)cc1` the activity change, positive = activation was 5.22% [at 42.5 µM] (inactive).
With `Cc1ncc(CO)c(C=O)c1O` the activity change, positive = activation was 2.22% [at 42.5 µM] (inactive).
For `OC[C@H]1O[C@@H](OCCc2ccc(O)cc2)[C@H](O)[C@@H](O)[C@@H]1O`, the activity change, positive = activation was 4.76% [at 42.5 µM] (inactive).
In the case of `Nc1ccc([N+](=O)[O-])c(C(F)(F)F)c1`, the activity change, positive = activation was -17.3% [at 42.5 µM] (inactive).
In the case of `O=C(O)c1nc(Cl)c(Cl)c(Cl)c1Cl`, the activity change, positive = activation was 0.56% (inactive).
With `CC(C)OC(=O)C(C)N(C(=O)c1ccccc1)c1ccc(F)c(Cl)c1` (stereo not given) the activity change, positive = activation was -51.7% (inactive).
For `C[C@@H](c1ncncc1F)C(O)(Cn1cncn1)c1ccc(F)cc1F` (stereo not given in full), the activity change, positive = activation was -0.316% [at 42.5 µM] (inactive).
With `OC(C#CCN1CCCC1)(c1ccccc1)c1ccccc1` the activity change, positive = activation was -10.1% [at 42.5 µM] (inactive).
In the case of `CCC(Cl)CCC(Cl)C(Cl)CC(Cl)C(Cl)C(Cl)CCl` (stereo not given), the activity change, positive = activation was 0.0481% (inactive).
With `O=[N+]([O-])c1ccc(NCCO)c(OCCO)c1` the activity change, positive = activation was -14.5% (inactive).
For `CC(C)(O)c1ccc(CNC(=O)c2cccnc2Oc2ccc(F)cc2)cc1`, the activity change, positive = activation was -45% (inactive).
For `CC(CSC(=O)c1ccccc1)C(=O)N1C[C@@H](Sc2ccccc2)C[C@H]1C(=O)O` (stereo not given in full), the activity change, positive = activation was -0.059% [at 19 µM] (inactive).
With `CCCCC/C=C\C/C=C\CCCCCCCC(=O)NC(C)c1ccccc1` (stereo not given) the activity change, positive = activation was -35.5% [at 42.5 µM] (inactive).
In the case of `CN1Cc2cc(C(=O)N3CCC(C4CCNCC4)CC3)ccc2NC(CC(=O)O)C1=O` (stereo not given), the activity change, positive = activation was 1.47% [at 42.5 µM] (inactive).
In the case of `COc1cc2nc(N(C)CCCNC(=O)C3CCCO3)nc(N)c2cc1OC` (stereo not given), the activity change, positive = activation was -34.3% [at 42.5 µM] (inactive).
For `COC(C)(C)CCO`, the activity change, positive = activation was 3.52% (inactive).
